The values below come from paper PMC9911399, “Two distinct binding modes provide the RNA-binding protein RbFox with extraordinary sequence specificity”.

First the molecules themselves.
T1: RBFOX1 RRM RbFoxmut (Fox-RRM*) (Homo sapiens, UniProt Q9NWB1 109-208, R118D;E147R;N151S;E152T)
T1 sequence: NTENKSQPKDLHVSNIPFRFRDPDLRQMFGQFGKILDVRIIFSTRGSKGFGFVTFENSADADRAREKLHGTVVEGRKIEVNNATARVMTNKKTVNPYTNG

B1: UAACUCA (DNA:RNA)
RNA: GGGAGACCGGAAUUCAGAUUGUCCUAACUCAUUAAAUCCCGUCGUAGCCACCA
DNA 1: CAATCTGAATTCCGGTCTCCC
DNA 2: TGGTGGCTACGACGGGATT
B2: CCUCUGC (DNA:RNA)
RNA: B1 RNA with U25C, A26C, A27U, C30G, A31C
DNA 1: CAATCTGAATTCCGGTCTCCC
DNA 2: TGGTGGCTACGACGGGATT
B3: GACAUAA (DNA:RNA)
RNA: B1 RNA with U25G, A27C, C28A, C30A
DNA 1: CAATCTGAATTCCGGTCTCCC
DNA 2: TGGTGGCTACGACGGGATT
B4: GCAUGAU (DNA:RNA)
RNA: B1 RNA with U25G, A26C, C28U, U29G, C30A, A31U
DNA 1: CAATCTGAATTCCGGTCTCCC
DNA 2: TGGTGGCTACGACGGGATT
B5: GCAUAAU (DNA:RNA)
RNA: B1 RNA with U25G, A26C, C28U, U29A, C30A, A31U
DNA 1: CAATCTGAATTCCGGTCTCCC
DNA 2: TGGTGGCTACGACGGGATT
B6: GCAUAAA (DNA:RNA)
RNA: B1 RNA with U25G, A26C, C28U, U29A, C30A
DNA 1: CAATCTGAATTCCGGTCTCCC
DNA 2: TGGTGGCTACGACGGGATT
B7: GCAUGAA (DNA:RNA)
RNA: B1 RNA with U25G, A26C, C28U, U29G, C30A
DNA 1: CAATCTGAATTCCGGTCTCCC
DNA 2: TGGTGGCTACGACGGGATT
B8: GCAUAGA (DNA:RNA)
RNA: B1 RNA with U25G, A26C, C28U, U29A, C30G
DNA 1: CAATCTGAATTCCGGTCTCCC
DNA 2: TGGTGGCTACGACGGGATT
B9: GCAUUUU (DNA:RNA)
RNA: B1 RNA with U25G, A26C, C28U, C30U, A31U
DNA 1: CAATCTGAATTCCGGTCTCCC
DNA 2: TGGTGGCTACGACGGGATT
B10: CGCCCUU (DNA:RNA)
RNA: B1 RNA with U25C, A26G, A27C, U29C, C30U, A31U
DNA 1: CAATCTGAATTCCGGTCTCCC
DNA 2: TGGTGGCTACGACGGGATT
B11: UCGUUAU (DNA:RNA)
RNA: B1 RNA with A26C, A27G, C28U, C30A, A31U
DNA 1: CAATCTGAATTCCGGTCTCCC
DNA 2: TGGTGGCTACGACGGGATT
B12: UGUAAUG (DNA:RNA)
RNA: B1 RNA with A26G, A27U, C28A, U29A, C30U, A31G
DNA 1: CAATCTGAATTCCGGTCTCCC
DNA 2: TGGTGGCTACGACGGGATT
B13: CGUAAUG (DNA:RNA)
RNA: GGGAGACCGGAAUUCAGAUUGUCCCGUAAUGUUAAAUCCCGUCGUAGCCACCA
DNA 1: CAATCTGAATTCCGGTCTCCC
DNA 2: TGGTGGCTACGACGGGATT
B14: UGUAUUC (DNA:RNA)
RNA: B13 RNA with C25U, A29U, G31C
DNA 1: CAATCTGAATTCCGGTCTCCC
DNA 2: TGGTGGCTACGACGGGATT
B15: UGUAAUC (DNA:RNA)
RNA: B13 RNA with C25U, G31C
DNA 1: CAATCTGAATTCCGGTCTCCC
DNA 2: TGGTGGCTACGACGGGATT
B16: UGUUAAA (DNA:RNA)
RNA: B13 RNA with C25U, A28U, U30A, G31A
DNA 1: CAATCTGAATTCCGGTCTCCC
DNA 2: TGGTGGCTACGACGGGATT
B17: UGUAGGC (DNA:RNA)
RNA: B13 RNA with C25U, A29G, U30G, G31C
DNA 1: CAATCTGAATTCCGGTCTCCC
DNA 2: TGGTGGCTACGACGGGATT
B18: UGUCGUA (DNA:RNA)
RNA: B13 RNA with C25U, A28C, A29G, G31A
DNA 1: CAATCTGAATTCCGGTCTCCC
DNA 2: TGGTGGCTACGACGGGATT
B19: UGUAUGC (DNA:RNA)
RNA: B13 RNA with C25U, A29U, U30G, G31C
DNA 1: CAATCTGAATTCCGGTCTCCC
DNA 2: TGGTGGCTACGACGGGATT
B20: UGUAUGA (DNA:RNA)
RNA: B13 RNA with C25U, A29U, U30G, G31A
DNA 1: CAATCTGAATTCCGGTCTCCC
DNA 2: TGGTGGCTACGACGGGATT
B21: UGUGUGG (DNA:RNA)
RNA: B13 RNA with C25U, A28G, A29U, U30G
DNA 1: CAATCTGAATTCCGGTCTCCC
DNA 2: TGGTGGCTACGACGGGATT
B22: UGUAGGG (DNA:RNA)
RNA: B13 RNA with C25U, A29G, U30G
DNA 1: CAATCTGAATTCCGGTCTCCC
DNA 2: TGGTGGCTACGACGGGATT
B23: UGUAUGG (DNA:RNA)
RNA: B13 RNA with C25U, A29U, U30G
DNA 1: CAATCTGAATTCCGGTCTCCC
DNA 2: TGGTGGCTACGACGGGATT

Substitutions are numbered along the chain they refer to; changes in the protein carry UniProt numbers. Over roughly 16,000 sequences, “ka relative to ugcaugu” has its median near 0.096; the highest 2% begin near 0.35. Only a selection was taken, and the highest values are over-represented in it overall.

This experiment concerns the target T1, RBFOX1 RRM RbFoxmut (Fox-RRM*). The experiment is described as follows: EMSA; HiTS-Eq, 1 nM pool, 10 min; buffer printed only for the single-RNA assays: 10 mM Tris pH 7.5, 150 mM NaCl, 3.4 mM EDTA, 0.001% NP-40, 30 C. As to conditions: tags: His6 N-terminal (pET28a); label: 5' 32P. Summed up: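 Purified wild-type or mutant RbFox RRM at increasing concentrations was equilibrated with 1 nM of 5′-radiolabelled RNA carrying 7 randomized nucleotides for 10 min in 50 µL. Unbound RNA was separated by 8% native PAGE and sequenced. Relative association constants came from read-count changes of each RNA species compared with the control reaction, normalised to the cognate motif.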
For the molecule B1, the binding signal is 0.1 KA relative to UGCAUGU.

On to B2, for which the binding signal is 0.0985 KA relative to UGCAUGU.

B3: the binding signal is 0.115 KA relative to UGCAUGU.

In the case of B4, the binding signal was 0.551 KA relative to UGCAUGU.

As to B5, the binding signal was 0.115 KA relative to UGCAUGU.

Turning to B6, the binding signal was 0.144 KA relative to UGCAUGU.

With B7, the binding signal is 0.798 KA relative to UGCAUGU.

B8: the binding signal is 0.132 KA relative to UGCAUGU.

Regarding B9, the binding signal was 0.113 KA relative to UGCAUGU.

Take B10: the binding signal was 0.0724 KA relative to UGCAUGU.

Consider B11, for which the binding signal was 0.11 KA relative to UGCAUGU.

Turning to B12, the binding signal was 0.381 KA relative to UGCAUGU.

In the case of B13, the binding signal was 0.157 KA relative to UGCAUGU.

B14: the binding signal is 0.207 KA relative to UGCAUGU.

Consider B15, for which the binding signal is 0.157 KA relative to UGCAUGU.

As to B16, the binding signal was 0.11 KA relative to UGCAUGU.

As to B17, the binding signal is 0.115 KA relative to UGCAUGU.

Take B18: the binding signal is 0.13 KA relative to UGCAUGU.

Consider B19, for which the binding signal was 0.684 KA relative to UGCAUGU.

As for B20, the binding signal was 0.44 KA relative to UGCAUGU.

Take B21: the binding signal was 0.173 KA relative to UGCAUGU.

As for B22, the binding signal is 0.0751 KA relative to UGCAUGU.

With B23, the binding signal was 0.394 KA relative to UGCAUGU.
